The record followed here is PubChem BioAssay.

Molecules are shown by their SMILES. Active and inactive are the calls of the source. No rule for the calls is given here.

Broadly, the inhibition is the change of the read-out against control, counted positive when it falls.

The target of the assay is Pantothenate synthetase (Mycobacterium tuberculosis (strain ATCC 25618 / H37Rv)) (UniProt P9WIL5). Kind of assay: Recombinant Mtb pantothenate synthetase (PanC) inhibitors, coupled enzyme, confirmatory (AID 375).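 Also: 0% = full reaction with vehicle and 100% = no enzyme background.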 Conditions: coupled enzyme assay; at 10 µM, hits give high values.
Pantothenate synthetase (Mycobacterium tuberculosis (strain ATCC 25618 / H37Rv)), sequence (P9WIL5 whole entry, looked up): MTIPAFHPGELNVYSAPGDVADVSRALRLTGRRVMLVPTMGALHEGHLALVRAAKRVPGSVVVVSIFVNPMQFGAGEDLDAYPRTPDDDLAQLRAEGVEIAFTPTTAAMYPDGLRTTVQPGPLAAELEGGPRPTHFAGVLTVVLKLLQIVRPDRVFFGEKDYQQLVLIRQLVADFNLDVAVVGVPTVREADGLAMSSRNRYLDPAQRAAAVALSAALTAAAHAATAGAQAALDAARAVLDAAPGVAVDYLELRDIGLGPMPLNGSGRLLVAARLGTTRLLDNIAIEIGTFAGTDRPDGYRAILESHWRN
For the molecule `Cc1c(Cl)cccc1NC(=O)CCN1CCCCCC1`, the inhibition was 0% (inactive).
In the case of `CC1CCCCC1NC(=O)Cn1nnc(-c2ccc(Cl)cc2)n1` (configuration not stated) it was 1% (inactive); in that of `Cc1oc(-c2ccccc2)cc1C(N)=O`, 0% (inactive); in that of `O=C(CSc1ccc2nnc(-c3ccccc3)n2n1)N1CCN(c2ccccc2)CC1`, 1% (inactive).
In the case of `CCOc1ccc(OCC)c(NC(=O)C2CCN(c3ncccn3)CC2)c1` it was 0% (inactive).
As for `Cc1c(C(=O)NCc2cccnc2)oc2ccc(S(=O)(=O)N3CCCCC3)cc12`, the inhibition is 0% (inactive).
As to `Cc1cc(C)cc(NC(=O)CN(C)S(=O)(=O)c2cnc[nH]2)c1`, the inhibition was 11% (inactive).
